Results reported in PubChem BioAssay (NCI).
Compounds without any hit were thinned out: in the full panel of roughly 79,000, 15% have a hit. A number with no mark means an inactive call. The source made the active and inactive calls. Rule as the data show it: active = growth inhibition above about 70%; inactive = the rest.

Test: NCI Yeast Anticancer Drug Screen. Data for the mlh1 rad18 strain (AID 175)
Conditions: S. cerevisiae mlh1 rad18 strain growth inhibition; at 5.0 µM (retest, dose inferred, filed as 0.5); stronger effect = higher value
Protocol: Growth inhibition of yeast strains with defined genetic alterations is measured as a screen for potential anti-cancer activity. Selected strains with alterations in DNA damage repair or cell cycle control were exposed to compounds and growth inhibition was measured relative to vehicle treated controls. The strain used in this assay is mlh1 rad18

Structure (SMILES) | growth inhibition
O=C1OCC2CC3C4C=CC(C4)C3C12 (stereo not given) | 77% (active)
COc1ccc2c(ccc3oc([N+](=O)[O-])cc32)c1 | 95% (active)
Nc1nc(N)c(-c2ccc(Cl)c(Cl)c2)c(COc2cccc(CNS(=O)(=O)c3ccc(S(=O)(=O)F)cc3)c2)n1 | 4%
ClC1=C(Cl)C2(Cl)C(Cl)CC1(Cl)C2(Cl)Cl (stereo not given) | 14%
CCN(CC)C(=S)[S-].CCN(CC)C(=S)[S-].O=C(O)CC([S-])C(=O)O.[Fe+3] (stereo not given) | 38%
O=C(CCCc1ccccc1)[O][Hg][c]1ccccc1 | 99% (active)
CCCC(C)(COC(N)=O)COC(=O)NC1CC1 (stereo not given) | 14%
O=C(N/N=C/c1cc(Br)cc(Br)c1[O-])c1ccccc1O.O=C(N/N=C/c1cc(Br)cc(Br)c1[O-])c1ccccc1O.[Zn+2] | 95% (active)
CC/C(=C\c1ccccc1)[N+](=O)[O-] | -13%
CC(=O)OC1CCC2C3CCC4C(F)C(=O)C(F)(F)CC4(C)C3CCC12C (stereo not given) | 0%

Same assay, conditions: S. cerevisiae mlh1 rad18 strain growth inhibition; at 50.0 µM (retest, dose inferred, filed as 5.0); stronger effect = higher value

Structure (SMILES) | growth inhibition
O=C1OCC2CC3C4C=CC(C4)C3C12 (stereo not given) | 99% (active)
COc1ccc2c(ccc3oc([N+](=O)[O-])cc32)c1 | 96% (active)
Nc1nc(N)c(-c2ccc(Cl)c(Cl)c2)c(COc2cccc(CNS(=O)(=O)c3ccc(S(=O)(=O)F)cc3)c2)n1 | 80% (active)
ClC1=C(Cl)C2(Cl)C(Cl)CC1(Cl)C2(Cl)Cl (stereo not given) | 2%
CCN(CC)C(=S)[S-].CCN(CC)C(=S)[S-].O=C(O)CC([S-])C(=O)O.[Fe+3] (stereo not given) | 98% (active)
O=C(CCCc1ccccc1)[O][Hg][c]1ccccc1 | 99% (active)
CCCC(C)(COC(N)=O)COC(=O)NC1CC1 (stereo not given) | 7%
O=C(N/N=C/c1cc(Br)cc(Br)c1[O-])c1ccccc1O.O=C(N/N=C/c1cc(Br)cc(Br)c1[O-])c1ccccc1O.[Zn+2] | 97% (active)
CC/C(=C\c1ccccc1)[N+](=O)[O-] | 98% (active)
CC(=O)OC1CCC2C3CCC4C(F)C(=O)C(F)(F)CC4(C)C3CCC12C (stereo not given) | 90% (active)

Same assay, conditions: S. cerevisiae mlh1 rad18 strain growth inhibition; at 50.0 µM; stronger effect = higher value

Structure (SMILES) | growth inhibition
O=C(O)c1ccc([As](=O)(O)O)cc1 | -4.8%
O=C1OCC2CC3C4C=CC(C4)C3C12 (stereo not given) | 99.2% (active)
COc1ccc2c(ccc3oc([N+](=O)[O-])cc32)c1 | 84.2% (active)
Nc1nc(N)c(-c2ccc(Cl)c(Cl)c2)c(COc2cccc(CNS(=O)(=O)c3ccc(S(=O)(=O)F)cc3)c2)n1 | 47%
Fc1ccc(C2(N3CCC4(CC3)OCCO4)CCCCC2)cc1 | 5.6%
ClC1=C(Cl)C2(Cl)C(Cl)CC1(Cl)C2(Cl)Cl (stereo not given) | 83.7% (active)
CCN(CC)C(=S)[S-].CCN(CC)C(=S)[S-].O=C(O)CC([S-])C(=O)O.[Fe+3] (stereo not given) | 87.2% (active)
c1ccc(N2CCNCC2)nc1 | 0.15%
O=C(O)c1ccc(I)cc1.[Ni] | 30%
CC1(CCN)COC(c2ccccc2)(c2ccccc2)OC1 (tested in a mixture with another compound) | 43.2%
OC1=C2CCCCCC2=[N+]2CCCCC2C1 (stereo not given) | 70.8% (active)
C=CC(=O)NCO | -12.3%
CCC[CH2][Sn]([I])([CH2]I)[CH2]CCC | 98.5% (active)
Oc1ccc(Cc2ccc(O)cc2)cc1 | 5.85%
O=C(CCCc1ccccc1)[O][Hg][c]1ccccc1 | 99% (active)
[CH3][Sb]1([Cl])[CH2]CC[CH2]1 | 27%
CCCC(C)(COC(N)=O)COC(=O)NC1CC1 (stereo not given) | -2%
O=C(N/N=C/c1cc(Br)cc(Br)c1[O-])c1ccccc1O.O=C(N/N=C/c1cc(Br)cc(Br)c1[O-])c1ccccc1O.[Zn+2] | 83.5% (active)
O=C(Nc1ccc(S(=O)(=O)Nc2ccc(N=Nc3ccc(N=Nc4ccccc4)cc3)cc2)cc1)C(N1CC1)(N1CC1)N1CC1 | -7.35%
CC(=O)OC1CCC2C3CCC4C(F)C(=O)C(F)(F)CC4(C)C3CCC12C (stereo not given) | 12.7%
